This is an account of results in the supplement of paper PMC10127200.

Where a name gives a salt, the structure may show the parent alone.

For the first assay, the system named is DU145. The experiment in a line: Euclidean distance of Cell Painting phenotypic profile (signed KS, 77 features) to DMSO centroid (dimensionless distance); 5 or 10 uM (library dependent); higher = stronger phenotypic change vs DMSO (phenoactivity). The settings on record: 48 h. The method in brief: (§1)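 Harmony extracted 77 features from 20X confocal images (9 fields/well) of stained cells, scoring each as a signed Kolmogorov-Smirnov statistic against same-plate vehicle wells. The cells, five cancer lines and a healthy fibroblast line, had received library compounds for 48 h at 10 or 5 uM depending on library, with 0.1% DMSO final. Phenoactivity is the Euclidean distance from each plate-position-corrected, correlation-weighted, top-dose replicate-averaged profile to the median vehicle profile.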
`COc1ccc2[nH]c([S@@+]([O-])Cc3ncc(C)c(OC)c3C)nc2c1` [NEXIUM (esomeprazole magnesium)] showed an Euclidean distance of 1.47. Still for that read-out and setting: the result for `CC(C)(C)NCC(O)COc1cccc2c1CC(O)C(O)C2` (centres undefined) [Nadolol] reads 1.88; that for `C[C@@H]1C(=O)O[C@H]2C[C@@]34[C@H]5C[C@@H](C(C)(C)C)[C@]36[C@@H](OC(=O)[C@@H]6O)O[C@@]4(C(=O)O5)[C@]21O` [Ginkgolide A], 1.93.

`CS(=O)(=O)c1cccc(CNc2nc(Nc3ccc4c(c3)CCC(=O)N4)ncc2C(F)(F)F)c1` registered an Euclidean distance of 3.07.

The test system of another assay is FB. The assay is described as above. The settings on record: 48 h. The method in brief:
as §1
In turn, `COc1c(C)c2c(c(O)c1C/C=C(\C)CCC(=O)OCCN1CCOCC1)C(=O)OC2` [Mycophenolate Mofetil] displayed an Euclidean distance of 3.32. On to `C[C@@H]1C[C@H]2[C@@H]3C[C@H](F)C4=CC(=O)C=C[C@]4(C)[C@@]3(F)[C@@H](O)C[C@]2(C)[C@@]1(O)C(=O)CO` [Flumethasone], for which the Euclidean distance was 2.26. The same measure, in the same setting: the result for `CN(C)Cc1cccc(N=C(c2ccccc2)c2c(O)[nH]c3cc(C(=O)N(C)C)ccc23)c1` reads 3.16. On the same count and under the same terms, as for `NC(=O)c1ncn([C@@H]2O[C@H](CO)[C@@H](O)[C@H]2O)c1N` [Acadesine], the figure is 1.35; as for `CCN(CC)CCOC(=O)C(c1ccccc1)c1ccccc1` [Adiphenine HCl], 1.43. Same read-out and setting: as for `c1ccc(C2CN3CCSC3=N2)cc1` (single isomer, unassigned; (-)) [(-)-Tetramisole], the figure is 0.965; as for `NCCCCCC(=O)O`, 1.67. In the case of `NC(=O)[C@@H]1CSSCCC(=O)N[C@@H](CCCCN=C(N)N)C(=O)NCC(=O)N[C@@H](CC(=O)O)C(=O)N[C@@H](Cc2c[nH]c3ccccc23)C(=O)N2CCC[C@H]2C(=O)N1` [Eptifibatide Acetate], the Euclidean distance came to 1.11. On to `C[C@@H]1CN(CC(=O)Nc2ccc3c(c2)Cc2cccc(-c4cc(=O)cc(N5CCOCC5)o4)c2S3)C[C@H](C)O1`, for which the Euclidean distance was determined as 1.37.

`N=c1ccn2c(n1)O[C@H]1[C@H](O)[C@@H](CO)O[C@H]12` [Cyclocytidine HCl]: the Euclidean distance amounted to 3.66. Still for that read-out and setting: the result for `CC(C)[C@H](O)C(=O)N[C@@H](C)C(=O)N[C@@H]1C(=O)N(C)CCc2ccccc21` reads 1.22.

The molecule `Cc1ccc2c(=O)c3cccc(CC(=O)O)c3oc2c1C` [DMXAA (Vadimezan)] gave an Euclidean distance of 1.4. Still for that read-out and setting: the result for `CCc1c(C(=O)NCCc2ccc(N3CCCCC3)cc2)[nH]c2ccc(Cl)cc12` reads 1.21. `CC(C)C[C@@H](C(=O)N[C@H](C(=O)OC1CCCC1)c1ccccc1)[C@H](O)C(=O)NO` [Tosedostat (CHR2797)] had an Euclidean distance of 1.15. On the same count and under the same terms, the result for `C=CCn1c(=O)c2cnc(Nc3ccc(N4CCN(C)CC4)cc3)nc2n1-c1cccc(C(C)(C)O)n1` reads 3.63; that for `Cc1cc(NC(=O)Nc2ccc(N(C)C)cc2)c2cc(F)cc(F)c2n1`, 0.943. Same read-out and setting: as for `COc1ccc2cc(C(=O)O)ccc2c1` [6-Methoxy-2-naphthoic acid], the figure is 1.15; as for `CCCCOc1c(C(=O)c2c(F)cc(C)cc2F)c[nH]c2nncc1-2`, 1.37. On the same count and under the same terms, the result for `O=C(NOCC(O)CO)c1cc(Br)c(F)c(F)c1Nc1ccc(I)cc1F` (centres undefined) reads 2.89.

With `CCOC(=O)[C@H](CCc1ccccc1)N[C@H]1CCCN2CCC[C@@H](C(=O)O)N2C1=O` [Cilazapril Monohydrate], the Euclidean distance is 1.03. `CCC(=O)O[C@]1(C(=O)CCl)[C@@H](C)C[C@H]2[C@@H]3CCC4=CC(=O)C=C[C@]4(C)[C@@]3(F)[C@@H](O)C[C@@]21C` [Clobetasol propionate] displayed an Euclidean distance of 2.08.

`Clc1ccc(C2(c3ccc(-c4cn[nH]c4)cc3)CCNCC2)cc1` showed an Euclidean distance of 4.67. On the same count and under the same terms, as for `COc1cc(NS(=O)(=O)c2ccc(N)cc2)nc(OC)n1` [Sulphadimethoxine], the figure is 1.62; as for `Nc1cccc(-c2cc3c(Oc4cccc(O)c4)ncnc3[nH]2)c1`, 2.71; as for `C=CCc1cc(OC)c(O)c(C(=O)NCCO)c1` [Alibendol], 0.938. Molecule `NS(=O)(=O)c1cc2c(cc1Cl)NCNS2(=O)=O` [Hydrochlorothiazide] had an Euclidean distance of 1.02.

For `CCCc1nc2c(C)cc(-c3nc4ccccc4n3C)cc2n1Cc1ccc(-c2ccccc2C(=O)O)cc1` [Telmisartan], the Euclidean distance stood at 1.03. The same measure, in the same setting: as for `CCCNC(=O)Nc1ccc(Oc2ncnc3cc(OC)c(OC)cc23)cc1Cl`, the figure is 2.36. Still for that read-out and setting: the result for `COc1cc(Nc2nc3ccccc3nc2NS(=O)(=O)c2ccc(NC(=O)c3ccc(C)c(OC)c3)cc2)cc(OC)c1` reads 0.743. In turn, `C[C@@]1(c2cc(-c3cncnc3)c(F)cc2F)CCSC(N)=N1` registered an Euclidean distance of 1.09. On the same count and under the same terms, the result for `CCCCCCCCCCCCc1ccc(S(=O)(=O)Nc2nncs2)cc1` reads 1.16; that for `Cc1ccc(-n2nc(C(C)(C)C)cc2NC(=O)Nc2ccc(OCCN3CCOCC3)c3ccccc23)cc1` [BIRB 796 (Doramapimod)], 1.38. Same read-out and setting: the result for `O=S(=O)(NCCNC/C=C/c1ccc(Br)cc1)c1cccc2cnccc12` reads 1.3. `CCOC(=O)CCNc1cc(N2CCc3ccccc3CC2)nc(-c2ccccn2)n1` registered an Euclidean distance of 2.56. On the same count and under the same terms, as for `NC(=O)Nc1cc(-c2cccc(F)c2)sc1C(=O)N[C@H]1CCCNC1`, the figure is 3.82; as for `CNC(=O)CN(CCN(CCN(CC(=O)[O-])CC(=O)NC)CC(=O)[O-])CC(=O)[O-].[Gd+3]` [Gadodiamide], 0.962; as for `COc1ccc2[nH]c([S@@+]([O-])Cc3ncc(C)c(OC)c3C)nc2c1` [NEXIUM (esomeprazole magnesium)], 0.904. `CC(C)(C)NCC(O)COc1cccc2c1CC(O)C(O)C2` (centres undefined) [Nadolol] had an Euclidean distance of 0.792. Still for that read-out and setting: as for `C[C@@H]1C(=O)O[C@H]2C[C@@]34[C@H]5C[C@@H](C(C)(C)C)[C@]36[C@@H](OC(=O)[C@@H]6O)O[C@@]4(C(=O)O5)[C@]21O` [Ginkgolide A], the figure is 1.46; as for `CS(=O)(=O)c1cccc(CNc2nc(Nc3ccc4c(c3)CCC(=O)N4)ncc2C(F)(F)F)c1`, 3.24.
